# Assay results as given in PubChem BioAssay AID2578 (National Center for Advancing Translational Sciences (NCATS), 2010).
# Calls of active or inactive are those of the source. Calls come from the whole dose curve; as a rule, active = well fitted curve in the direction sought with a large enough effect; inactive = no such curve, though single readings can be large or run the other way.
# Target: Alpha-galactosidase A (Homo sapiens) (UniProt P06280)
# Assay: qHTS Assay for Inhibitors and Activators of N370S glucocerebrosidase as a Potential Chaperone Treatment of Gaucher Disease: Alpha-Galactosidase Counterscreen
# Settings: purified enzyme, 4-MU-alpha-Gal fluorescence, 20 min; series mostly up to 57.5 µM
# Text: NIH Chemical Genomics Center [NCGC] NIH Molecular Libraries Probe Production Centers Network [MLPCN] MLPCN Grant: MH086442-01 Assay Submitter (PI): Wei Zheng Glucocerebrosidase (GC) catalyzes the hydrolysis of beta-glucocerebroside to glucose and ceramide in lysosomes. Mutations in the glucocerebrosidase gene result in Gaucher disease, an autosomal recessive lysosomal storage disorder. Many of the mutations encountered in patients with Gaucher disease are missense alterations that may cause misfolding, decreased stability and/or mistrafficking of this lysosomal protein. […] These inhibitors include iminosugar analogs and three non-iminosugar inhibitors identified from a previous HTS of 62,000 compounds with the wild type recombinant enzyme. However, the enhancement of enzyme activity by the chaperone action of an enzyme inhibitor must be balanced against the direct inhibition of the enzyme. An enzyme activator could also function as a chaperone by binding to the enzyme and helping to correct its misfolding and mistrafficking. While activators for GC have not yet been identified, they may have better therapeutic potential than inhibitors. Therefore the discovery and development of chemical activators may provide a new strategy for the chaperone therapy. To characterize compound selectivity, selected hits from the primary screen were screened against purified alpha-galactosidase, a related sugar hydrolase. Alpha-galactosidase is a homodimeric glycoprotein that hydrolyzes the terminal alpha-galactosyl moieties from glycolipids and glycoproteins.
# NCGC Assay Protocol Summary: This is a fluorogenic enzyme assay with 4-Methylumbelliferyl alpha-D-galactopyranoside as the substrate and human […] as the enzyme preparation. Upon the hydrolysis of this fluorogenic substrate, the resulting product, […]. 4-Methyllumbelliferone, can be excited at 365 nm and emits at 440 nm. This fluorescence which can be detected by a standard fluorescence plate reader. Data were normalized to the controls for basal activity (without enzyme) and 100% activity (with enzyme). In the AC50 values were determined from concentration-response data modeled with the standard Hill equation. Assay buffer: 50 mM citric acid (titrated with potassium phosphate to pH 4.5), 0.005% Tween-20, pH 4.5. (pH 4.5 is an optimal condition for this enzyme assay) 1536-well assay protocol for the human alpha-galactosidase: (1) Add 2 ul/well of enzyme (12 nM final) (2) Add 23 nL compounds in DMSO solution. The final titration was 0.7 nM to 77 uM. (3) Add 1 ul of substrate ([…]) (4) Incubate at room temperature for 20 min. (5) Add 2 ul stop solution (1M NaOH and 1M Glycine mixture, pH 10) (6) Detect the assay plate in a ViewLux plate reader (PerkinElmer) with Ex=365 nm and Em=440nm. Keywords: MLSMR, MLPCN, NIH Roadmap, qHTS, NCGC, : Alpha-galactosidase, Fabry Disease, pharmacological chaperone, chaperone therapy
# Alpha-galactosidase A (Homo sapiens), sequence (P06280 whole entry, looked up): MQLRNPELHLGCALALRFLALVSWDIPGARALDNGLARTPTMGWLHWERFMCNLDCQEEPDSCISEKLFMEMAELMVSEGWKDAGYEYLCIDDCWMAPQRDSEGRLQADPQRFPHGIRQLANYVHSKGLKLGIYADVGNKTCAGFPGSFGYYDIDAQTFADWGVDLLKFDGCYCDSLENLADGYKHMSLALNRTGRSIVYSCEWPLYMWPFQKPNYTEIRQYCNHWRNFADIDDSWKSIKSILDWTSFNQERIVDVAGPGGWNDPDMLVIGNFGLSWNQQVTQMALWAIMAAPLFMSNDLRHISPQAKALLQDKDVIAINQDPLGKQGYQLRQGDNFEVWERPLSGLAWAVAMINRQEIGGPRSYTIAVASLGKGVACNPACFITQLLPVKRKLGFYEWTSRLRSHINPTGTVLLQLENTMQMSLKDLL
row,Compound,outcome
1,O=S(=O)(c1ccccc1Br)N1CCN(c2nc(-c3cccs3)nc3ccccc23)CC1,inactive
2,O=S(=O)(c1ccc(F)cc1)N1CCN(c2nc(-c3ccccc3)nc3cc(Cl)ccc23)CC1,inactive
3,O=S(=O)(c1ccc(Cl)cc1)N1CCN(c2nc(-c3ccccc3)nc3ccccc23)CC1,inactive
4,O=S(=O)(c1ccc(F)cc1)N1CCN(c2nc(-c3cccs3)nc3ccccc23)CC1,inactive
5,O=S(=O)(c1ccc2c(c1)CCC2)N1CCN(c2nc(-c3ccccc3)nc3ccccc23)CC1,inactive
6,CC(=O)c1ccc(S(=O)(=O)N2CCN(c3nc(-c4cccs4)nc4ccccc34)CC2)cc1,inactive
7,COc1ccc(-c2nc(N3CCN(S(=O)(=O)c4ccccc4)CC3)c3ccccc3n2)cc1,inactive
8,O=S(=O)(c1ccc2c(c1)OCCO2)N1CCN(c2nc(-c3ccccc3)nc3ccccc23)CC1,inactive
9,Cc1ccc(S(=O)(=O)N2CCN(c3nc(-c4cccs4)nc4ccccc34)CC2)cc1,inactive
10,O=S(=O)(c1ccc(F)cc1)N1CCN(c2nc(-c3cccc(Br)c3)nc3ccccc23)CC1,inactive
11,O=S(=O)(c1ccc2ccccc2c1)N1CCN(c2nc(-c3cccs3)nc3ccccc23)CC1,inactive
12,CCOC(=O)c1ccc(S(=O)(=O)N2CCN(c3nc(-c4ccccc4)nc4ccccc34)CC2)cc1,inactive
13,O=S(=O)(c1ccc(Cl)cc1)N1CCN(c2nc(-c3cccs3)nc3ccccc23)CC1,inactive
14,O=S(=O)(c1ccc2c(c1)CCCC2)N1CCN(c2nc(-c3ccccc3)nc3ccccc23)CC1,inactive
15,O=S(=O)(c1ccccc1Br)N1CCN(c2nc(-c3ccccc3)nc3ccccc23)CC1,inactive
16,O=S(=O)(c1cccc(Cl)c1)N1CCN(c2nc(-c3ccccc3)nc3ccccc23)CC1,inactive
17,COc1ccc(S(=O)(=O)N2CCN(c3nc(-c4cccs4)nc4ccccc34)CC2)cc1OC,inactive
18,O=S(=O)(c1ccc(Cl)cc1)N1CCN(c2nc(-c3ccc(Cl)cc3)nc3ccccc23)CC1,inactive
19,O=S(=O)(c1ccccc1Cl)N1CCN(c2nc(-c3ccccc3)nc3ccccc23)CC1,inactive
20,O=[N+]([O-])c1ccccc1S(=O)(=O)N1CCN(c2nc(-c3cccs3)nc3ccccc23)CC1,inactive

row,Compound,outcome
1,O=[N+]([O-])c1ccccc1S(=O)(=O)N1CCN(c2nc(-c3ccccc3)nc3ccccc23)CC1,inactive
2,COc1ccc(S(=O)(=O)N2CCN(c3nc(-c4cccs4)nc4ccccc34)CC2)cc1,inactive
3,Cc1ccc(-c2nc(N3CCN(S(=O)(=O)c4ccc(F)cc4)CC3)c3ccc(Cl)cc3n2)cc1,inactive
4,CCOc1ccc(S(=O)(=O)N2CCN(c3nc(-c4ccccc4)nc4ccccc34)CC2)cc1,inactive
5,O=S(=O)(c1ccc(OC(F)(F)F)cc1)N1CCN(c2nc(-c3cccs3)nc3ccccc23)CC1,inactive
6,O=S(=O)(c1ccccc1)N1CCN(c2nc(-c3cccs3)nc3ccccc23)CC1,inactive
7,N#Cc1ccc(S(=O)(=O)N2CCN(c3nc(-c4ccccc4)nc4ccccc34)CC2)cc1,inactive
8,O=S(=O)(c1ccc(OC(F)(F)F)cc1)N1CCN(c2nc(-c3ccccc3)nc3ccccc23)CC1,inactive
9,Cc1ccc(S(=O)(=O)N2CCN(c3nc(-c4ccccc4)nc4ccccc34)CC2)cc1,inactive
10,N#Cc1ccccc1S(=O)(=O)N1CCN(c2nc(-c3ccccc3)nc3ccccc23)CC1,inactive
11,NS(=O)(=O)c1ccc(S(=O)(=O)N2CCN(c3nc(-c4cccs4)nc4ccccc34)CC2)cc1,inactive
12,O=S(=O)(c1ccc2ccccc2c1)N1CCN(c2nc(-c3ccccc3)nc3ccccc23)CC1,inactive
13,COc1ccc(-c2nc(N3CCN(S(=O)(=O)c4ccc(F)cc4)CC3)c3ccccc3n2)cc1,inactive
14,O=S(=O)(c1ccc(F)cc1)N1CCN(c2nc(-c3ccc(F)cc3)nc3cc(Cl)ccc23)CC1,inactive
15,O=[N+]([O-])c1cccc(S(=O)(=O)N2CCN(c3nc(-c4cccs4)nc4ccccc34)CC2)c1,inactive
16,N#Cc1ccccc1S(=O)(=O)N1CCN(c2nc(-c3cccs3)nc3ccccc23)CC1,inactive
17,O=[N+]([O-])c1ccc(S(=O)(=O)N2CCN(c3nc(-c4cccs4)nc4ccccc34)CC2)cc1,inactive
18,O=S(=O)(c1ccccc1Cl)N1CCN(c2nc(-c3cccs3)nc3ccccc23)CC1,inactive
19,CC(C)(C)c1ccc(S(=O)(=O)N2CCN(c3nc(-c4ccccc4)nc4ccccc34)CC2)cc1,inactive
20,COc1ccc(S(=O)(=O)N2CCN(c3nc(-c4ccccc4)nc4ccccc34)CC2)cc1,inactive
